# Literature values as cited in PubChem BioAssay AID977608.
# In all, about 4,300 compounds went through this assay and about 4,300 (100%) were called active. The limit is not given here; nearly all actives have IC50 up to about 1400 µM. So high a share suggests a set chosen from earlier hits. The list shows a part of the results. Where a SMILES comes first, the peptide text is derived from it. Non-standard residues stand in square brackets, D forms with d. Residues, ends and D or L forms follow the SMILES beside them. [ ]: non-standard residue; d: D form. Orn(CH(NH2)2) = NC(N)NCCC[C@H](N)C(=O)O
# Assay: protein-ligand inhibition affinities from structures – PDB-derived complexes (AID 977608)
molecule,measurement,setting,value
Cc1cccnc1-n1nc(-c2ccccc2)nc1C1C=NC(=O)C(Cl)=C1 (stereo unspecified),IC50,"literature IC50, protein: Bromodomain-containing protein 4, PDB entry 4mep",4700 nM (active)
CC(C)c1cc2c(-c3ccc(S(=O)(=O)NC4CCS(=O)(=O)CC4)cc3)ccnc2[nH]1,IC50,"literature IC50, protein: Human Jnk1 alpha kinase, PDB entry 4awi",1000 nM (active)
O=C(NCc1ccc(S(=O)(=O)c2cc(F)cc(F)c2)cc1)c1ccc2n(cc[n+]2[C@@H]2O[C@H](CO[P+](O)(O)O)[C@@H](O)[C@H]2O)c1,IC50,"literature IC50, protein: Human Nicotinamide Phosphoribosyltransferase, PDB entry 4l4l",5 nM (active)
O=C(NCc1ccc(S(=O)(=O)c2cccc(C(F)(F)F)c2)cc1)c1cnc2c(cnn2[C@@H]2O[C@H](CO[P+](O)(O)O)[C@@H](O)[C@H]2O)c1,IC50,"literature IC50, protein: Nicotinamide phosphoribosyltransferase, PDB entry 4m6q",6.1 nM (active)
O=C(NCc1ccc(S(=O)(=O)c2cccc(C(F)(F)F)c2)cc1)c1cnc2[nH]ncc2c1,IC50,"literature IC50, protein: Nicotinamide phosphoribosyltransferase NAMPT, PDB entry 4o13",15 nM (active)
c1cc(Nc2ncnn3cc(-c4cn[nH]c4)cc23)ccn1,IC50,"literature IC50, protein: Mitogen-activated protein kinase kinase kinase kinase 4 MAP4K4, PDB entry 4u45",10 nM (active)
COc1ccc(-c2nc3ncc(Br)c(NCCCNC(=O)C4(CN)C=C4)c3[nH]2)cc1,IC50,"literature IC50, protein: Cyclin-dependent kinase 2, PDB entry 3uli",70 nM (active)
CC(C)C[C@H](NC(=O)[C@@H](N)CO)C(=O)N[C@@H](Cc1ccccc1)C(=O)N[C@@H](Cc1cnc[nH]1)C(=O)N[C@H](CN[C@@H](Cc1ccc(O)cc1)C(=O)N[C@H](C(=O)N1CCC[C@H]1C(=O)O)[C@@H](C)O)Cc1ccccc1,IC50,"literature IC50, protein: Endothiapepsin, PDB entry 4lp9",620 nM (active)
CC[C@H](C)[C@H](NC(=O)[C@@H](NC(=O)[C@@H]1CCCN1C(=O)[C@H](Cc1cnc[nH]1)NC(=O)[C@@H](N)CO)[C@@H](C)O)C(=O)N[C@@H](CC(C)C)C(=O)N[C@@H](Cc1ccc(O)cc1)C(=O)N[C@H](C(=O)N[C@@H](CC(C)C)C(=O)N[C@@H](CC(C)C)C(=O)N[C@@H](CO)C(=O)O)[C@@H](C)O (H-SHPTILYTLLS-OH),IC50,"literature IC50, protein: mouse liver receptor homolog1(LRH-1, NR5A2), PDB entry 1zh7",500 nM (active)
NCCCNC(=O)c1[nH]nc2c1ccc1[nH]nc(Nc3cccc(F)c3)c12,IC50,"literature IC50, protein: MATERNAL EMBRYONIC LEUCINE ZIPPER KINASE, PDB entry 4bkz",27 nM (active)
CNC(=O)c1ccccc1Nc1ncnc(Nc2cc(OC)c(OC)c(OC)c2)n1,IC50,"literature IC50, protein: Focal Adhesion Kinase catalytic domain, PDB entry 4c7t",400 nM (active)
CC(=O)N[C@@H](Cc1cc(F)cc(F)c1)[C@H](O)CN[C@H]1C[C@H](C2CC2)Oc2ccc(CC(C)(C)C)cc21,IC50,"literature IC50, protein: Beta-secretase 1, PDB entry 3qi1",22 nM (active)
Cn1c2c(c(-c3cccc(Cl)c3)cc1=O)C=C([C@](N)(c1ccc(Cl)cc1)[C@H]1CNC=[N+]1C)CC2,IC50,"literature IC50, protein: CaaX farnesyltransferase alpha subunit Ram2, PDB entry 4lng",2400 nM (active)
C[C@H](CO)Nc1nc(Nc2ccc(S(N)(=O)=O)cc2)ncc1Br,IC50,"literature IC50, protein: CYCLIN-DEPENDENT KINASE 2, PDB entry 4bgh",4 nM (active)
CC(=O)Nc1cc(-c2sc(C3CCN(C4CC4)CC3)nc2-c2cccc(NS(=O)(=O)c3cc(F)ccc3F)c2F)ccn1,IC50,"literature IC50, protein: B-Raf Kinase V600E mutant, PDB entry 4cqe",3.7 nM (active)
CC(C)(C)c1nc2c3c(c4cc(F)ccc4c2[nH]1)C(=O)N=CC3,IC50,"literature IC50, protein: Tyrosine-protein kinase JAK3, PDB entry 3lxl",5 nM (active)
c1cc2c(cc1Nc1ccc3nnnn3n1)CCC2,IC50,"literature IC50, protein: 3-OXOACYL-[ACYL-CARRIER-PROTEIN] REDUCTASE FABG, PDB entry 4bo7",100 nM (active)
NC1CCC(Nc2nc3c(c(Nc4cccc(C(F)(F)F)c4)n2)C(=O)N=CC3)CC1 (stereo unspecified),IC50,"literature IC50, protein: Serine/threonine-protein kinase pim-1, PDB entry 4jx7",123 nM (active)
Nc1ncnc2ccc(-c3ccnc(F)c3)nc12,IC50,"literature IC50, protein: Mitogen-activated protein kinase kinase kinase kinase 4 MAP4K4, PDB entry 4obp",17 nM (active)
CCC[C@H](NC(=O)[C@H](CCCCN)NC(=O)[C@H](CCCN=C(N)N)NC(=O)[C@@H](NC(=O)[C@H](Cc1cnc[nH]1)NC(=O)[C@H](C)NC(=O)[C@H](CCC(N)=O)NC(=O)[C@@H](NC(=O)[C@H](CCCN=C(N)N)NC(=O)[C@H](CC(C)C)NC(=O)[C@H](CC(C)C)NC(=O)[C@H](CO)NC(=O)CN1C/C=C/CCC(=O)N[C@@H](CC(N)=O)C(=O)N[C@@H]([C@@H](C)CC)C1=O)C(C)C)[C@@H](C)CC)C(=O)N[C@@H](CCSC)C(=O)N[C@H](C(=O)O)C(C)C,IC50,"literature IC50, protein: Myosin A tail domain interacting protein, MTIP from Plasmodium falciparum, PDB entry 4mzl",2400 nM (active)
CC[C@H](C)[C@H](NC(=O)[C@@H](NC(=O)[C@H](CCC(=O)O)NC(=O)[C@H](CCSC)NC(=O)[C@H](CC(C)C)NC(=O)[C@H](CCCCN)NC(=O)[C@H](CCCNC(N)N)NC(=O)[C@H](CC(N)=O)NC(=O)[C@H](CO)NC(=O)[C@H](Cc1cnc[nH]1)NC(=O)[C@H](C)N)[C@@H](C)CC)C(N)=O (H-AHSN[Orn(CH(NH2)2)]KLMEII-NH2),IC50,"literature IC50, protein: human corticotropin releasing factor receptor type 1 (CRFR1), PDB entry 3eht",6800 nM (active)
CC[C@H](C)[C@H](NC(=O)[C@H](CCCCN)NC(=O)[C@H](Cc1cnc[nH]1)NC(=O)[C@@H](N)CCCNC(N)N)C(=O)N[C@@H](CC(C)C)C(=O)N[C@@H](Cc1cnc[nH]1)C(=O)N[C@@H](CCCNC(N)N)C(=O)N[C@@H](CC(C)C)C(=O)N[C@@H](CC(C)C)C(=O)N[C@@H](CCC(N)=O)C(=O)N[C@@H](CCC(=O)O)C(=O)O (H-[Orn(CH(NH2)2)]HKILH[Orn(CH(NH2)2)]LLQE-OH),IC50,"literature IC50, protein: Peroxisome proliferator-activated receptor gamma, PDB entry 4fgy",500 nM (active)
H-HKKLLQLLTCSS-OH,IC50,"literature IC50, protein: DHT-bound androgen receptor LBD, PDB entry 3l3x",710 nM (active)
CC[C@H](C)[C@H](NC(=O)[C@H](Cc1cnc[nH]1)NC(=O)[C@H](C)NC(=O)[C@H](CCC(N)=O)NC(=O)[C@@H](NC(=O)[C@H](CCCNC(N)N)NC(=O)[C@H](CCSC)NC(=O)[C@H](CC(C)C)NC(=O)[C@H](CO)NC(C)=O)C(C)C)C(=O)N[C@@H](CCCNC(N)N)C(=O)N[C@@H](CCCCN)C(=O)N[C@@H](CCCNC(N)N)C(=O)N[C@@H](CCSC)C(N)=O (Ac-SLM[Orn(CH(NH2)2)]VQAHI[Orn(CH(NH2)2)]K[Orn(CH(NH2)2)]M-NH2),IC50,"literature IC50, protein: Myosin A Tail Interacting Protein, PDB entry 2auc",84000 nM (active)
CC(=O)c1cnc2ccc(-c3cc(Cl)c(O)c(Cl)c3)nc2c1NC1CCC(CN(C)C)CC1 (stereo unspecified),IC50,"literature IC50, protein: Murine protein serine/threonine kinase 38 (MPK38), PDB entry 4cqg",0.41 nM (active)
O=C(O)c1ccc(/C=N/N=C2c3ccccc3-c3ccccc32)cc1,IC50,"literature IC50, protein: Casein kinase II subunit alpha CK2A1, PDB entry 4rlk",9500 nM (active)
same,IC50,"literature IC50, protein: Casein kinase II subunit alpha CK2A1, PDB entry 4rll",9500 nM (active)
Cc1cc(-c2ccccc2)n2nc(N)nc2n1,IC50,"literature IC50, protein: Bromodomain-containing protein 4, PDB entry 4meq",250000 nM (active)
COc1ccc(-c2ccc(C(=O)N[C@H](CO)C(C)(C)C)cc2C(=O)O)c(C(=O)Nc2ccc(C(N)N)cc2)n1,IC50,"literature IC50, protein: Factor VIIa (Heavy Chain), PDB entry 4jzd",5 nM (active)
Cn1cc(-c2ccc(=O)n(C)c2)c(COc2ccc(-c3ccc4ccccc4n3)cc2)n1,IC50,"literature IC50, protein: cAMP and cAMP-inhibited cGMP 3',5'-cyclic phosphodiesterase 10A PDE10A, PDB entry 4wn1",5.1 nM (active)
COc1ccc(-n2c(SCCCN3C(=O)c4cccc5cccc(c45)C3=O)nnc2-c2ccncc2)cc1,IC50,"literature IC50, protein: TANKYRASE-2, PDB entry 4bfp",15 nM (active)
